The values that follow come from PubChem BioAssay.

Values without a mark were called inactive. For some assays here: Measured potencies and affinities stand elsewhere. Calls of active or inactive are those of the source.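 How the source made its calls, unless noted: active means compound raising the membrane signal above positive-control mean plus 3 SD in both repeats, and a primary screen hit; inactive means the rest.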

The test system of assay [1] is TRPC4 beta (transient receptor potential cation channel C4), mouse. The experiment in a line: TRPC4 cation channel opening, retest – cell-based, Fluo4 calcium, HEK293 TRPC4beta/mu-opioid, duplicates, 10 µM, confirmation (AID 2426;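 active means fluorescence ratio normalized to control raised more than 50% in primary screen plus both repeat runs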;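 on activation: percent rise of integrated ratio over buffer wells lacking compound which define 0%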). To be noted: Fluo4 calcium fluorescence, at 10 µM; active compounds read high.
Assay [2] has as its system transient receptor potential cation channel C4 beta (TRPC4), mouse. Put plainly: TRPC4 cation channel opening, second retest – cell-based, second round, Fluo4, HEK293 TRPC4beta/mu-opioid, 1 µM, confirmation (AID 2461;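 active means primary screen active and over 50% activation in each of two duplicate runs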). To be noted: Fluo4 calcium fluorescence, at 1 µM; active compounds read high.
The test system of assay [3] is TRPC4 (transient receptor potential cation channel C4 beta), mouse. Put plainly: potentiation of DAMGO EC20 TRPC4 response – cell-based, second round, Fluo-4, HEK293 TRPC4beta/mu-opioid, 1 µM, confirmation (AID 2554;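 active means primary screen hit whose fluorescence ratio, in both repeats, exceeds the weak agonist control mean by 3 SD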). To be noted: DAMGO EC20, Fluo-4 calcium flux, at 1 µM; active compounds read high. (Calcium assays in cells follow changes in intracellular calcium, usually with a dye or a luminescent sensor.)

Assay [4] relates to TRPC4 beta (transient receptor potential cation channel C4), mouse. The experiment in a line: potentiation of DAMGO EC20 TRPC4 response – cell-based, Fluo-4, HEK293 TRPC4beta/mu-opioid, confirmation (AID 2555;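 active means primary screen hit whose calcium fluorescence ratio, in both repeats, exceeds the weak agonist control mean by 3 SD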). The note with it: DAMGO EC20, Fluo-4 calcium flux, at 10 µM; active compounds read high.
Assay [5] addresses Short transient receptor potential channel 4 (Mus musculus) (UniProt Q9QUQ5). The experiment in a line: blockers of DAMGO-evoked TRPC4 calcium flux – cell-based, Fluo4, HEK293 TRPC4beta/mu-opioid, confirmation (AID 2636;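 active means calcium signal cut by more than 3 SD below the full-agonist control yet still positive, in both repeats and the earlier primary screen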). The note with it: at 10 µM; active compounds read high.
Assay [6] shares this target. The experiment in a line: blockers of DAMGO-evoked TRPC4 calcium flux – cell-based, second round, Fluo4, HEK293 TRPC4beta/mu-opioid, 1 µM, confirmation (AID 2637;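 active means calcium signal ratio cut to more than 3 SD under the fully stimulated control mean yet still positive, in both repeats and the primary screen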;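 on inhibition: percent of integrated ratio relative to wells lacking test compound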). To be noted: at 1 µM; active compounds read high.
Assay [7] has the same target. The experiment in a line: calcium entry via TRPC4 opening agents – cell-based, HEK293 TRPC4/mu-opioid, Fluo-4 calcium, dose response (AID 434937;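 active means primary screen activator hit with a dose response curve and TRPC4 channel activation at any tested dose; inactive means no activation, no dose response, or not a primary hit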).
Assay [8] has the same target. Put plainly: potentiation of DAMGO-evoked TRPC4 calcium signal – cell-based, HEK293 TRPC4/mu-opioid, Fluo-4 calcium, EC20 DAMGO, dose response (AID 434941;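 active means earlier screen potentiator hit that boosts the TRPC4 ion channel at some dose, with a dose response; inactive means no potentiation, no dose response, or not a prior hit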;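 further: calcium entry triggered by an EC20 dose of DAMGO at the co-expressed mu-opioid receptor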).
The target is the same in assay [9]. Put plainly: block of DAMGO-driven TRPC4 calcium entry – cell-based, HEK293 TRPC4/mu-opioid, Fluo-4 calcium, dose response (AID 434942;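 active means primary screen inhibitor hit that blocks the TRPC4 channel at some tested dose, yielding a dose curve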).
Assay [10] addresses Short transient receptor potential channel 6 (Mus musculus) (UniProt Q61143). The experiment in a line: TRPC6 blockade by TRPC4 inhibitor hits – cell-based, HEK293, membrane potential dye, duplicate, selectivity assay for TRPC4 inhibitor project, confirmation (AID 434948;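 active means active in primary screen and both duplicates, each dropping signal beyond three positive-control SD with fluorescence still positive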). To be noted: HEK293 TRPC6, membrane potential dye fluorescence, at 10 µM, stimulated with maximal-effect acetylcholine; active compounds read high.

Assay [11] has the same target. Put plainly: TRPC6 opening by TRPC4 activator hits – cell-based, HEK293, membrane potential dye, duplicate, selectivity assay for TRPC4 activator project, confirmation (AID 434950;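 active means membrane potential signal rise above negative control mean plus 3 SD in both duplicates, also active in the earlier TRPC4 screen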;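 on activation: 0% = buffer only wells and 100% = acetylcholine maximal-effect wells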). To be noted: HEK293 TRPC6, membrane potential fluorescence, at 10 µM; activation: active compounds read high; outcome: activation.
Assay [12] shares this target. Put plainly: positive modulators of mouse TRPC6 channel – HEK293 cells, membrane potential dye, duplicate, selectivity assay for TRPC4 potentiator project, confirmation (AID 434952). The note with it: HEK293 TRPC6, membrane potential dye fluorescence, at 10 µM, maximal acetylcholine added after compound; active compounds read high.
In assay [13] the target is Short transient receptor potential channel 4 (Mus musculus) (UniProt Q9QUQ5). The experiment in a line: calcium flux activators in TRPC4/5HT1a cells, counter-screen for TRPC4 activator project, cell-based, second counter screen, HEK293 TRPC4/5HT1a, Fluo-4 (AID 434977;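 active means calcium signal rise above buffer-control mean plus 5 SD in both duplicates, and also a hit in the primary screen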;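 on activation: plate controls were assay buffer for no effect and maximal serotonin response for full effect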). To be noted: Fluo-4 calcium flux, at 10 µM; active compounds read high.
Chain of Short transient receptor potential channel 4 (Mus musculus) (Q9QUQ5 whole entry, looked up): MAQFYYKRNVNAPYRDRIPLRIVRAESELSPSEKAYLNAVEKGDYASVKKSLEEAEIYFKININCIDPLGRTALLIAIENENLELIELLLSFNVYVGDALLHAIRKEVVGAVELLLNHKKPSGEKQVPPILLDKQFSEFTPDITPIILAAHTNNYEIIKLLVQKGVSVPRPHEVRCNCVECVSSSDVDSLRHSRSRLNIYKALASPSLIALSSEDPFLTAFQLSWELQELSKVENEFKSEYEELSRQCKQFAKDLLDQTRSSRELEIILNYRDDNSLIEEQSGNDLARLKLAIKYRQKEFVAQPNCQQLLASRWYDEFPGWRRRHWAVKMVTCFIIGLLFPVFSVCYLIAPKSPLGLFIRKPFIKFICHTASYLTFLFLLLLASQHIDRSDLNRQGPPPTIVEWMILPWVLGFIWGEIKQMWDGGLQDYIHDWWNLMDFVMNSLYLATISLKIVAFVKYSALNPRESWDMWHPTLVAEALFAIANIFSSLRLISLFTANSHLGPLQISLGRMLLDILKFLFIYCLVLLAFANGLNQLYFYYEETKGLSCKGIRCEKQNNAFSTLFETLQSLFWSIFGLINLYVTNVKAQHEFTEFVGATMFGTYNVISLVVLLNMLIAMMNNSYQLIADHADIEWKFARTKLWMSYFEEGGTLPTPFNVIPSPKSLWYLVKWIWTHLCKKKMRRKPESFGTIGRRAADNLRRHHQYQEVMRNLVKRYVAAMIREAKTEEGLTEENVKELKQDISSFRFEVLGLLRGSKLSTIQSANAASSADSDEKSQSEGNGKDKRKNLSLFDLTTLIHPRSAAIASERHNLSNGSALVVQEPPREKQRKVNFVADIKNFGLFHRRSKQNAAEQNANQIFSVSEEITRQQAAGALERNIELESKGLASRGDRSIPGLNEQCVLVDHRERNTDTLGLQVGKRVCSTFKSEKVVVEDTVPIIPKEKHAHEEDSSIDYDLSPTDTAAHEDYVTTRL
Assay [14] can be described thus: serotonin-gated TRPC4 signal block – cell-based, second counter screen, HEK293 TRPC4/5HT1a, Fluo-4, counter-screen for TRPC4 inhibitor project, confirmation (AID 434978;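 active means primary screen active whose calcium signal fell more than 3 SD beyond the full-serotonin control mean in both duplicate plates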;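 on outcome: serotonin given first at submaximal then at maximal dose after compound preincubation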). To be noted: Fluo-4 calcium flux, at 10 µM, serotonin added to trigger calcium flux; active compounds read high. (In general: The purpose of a counterscreen is to sort out artefacts and off-target activity.)

Assay [15] concerns TRPC4 (mouse), co-expressed with 5HT1a in HEK293. Put plainly: enhancement of serotonin-evoked TRPC4 response – cell-based, second counter screen, HEK293 TRPC4/5HT1a, Fluo-4, counter-screen for TRPC4 potentiator project, confirmation (AID 434979;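 active means signal rise over 3 SD above mean of control wells given weak agonist, in both repeats and first screen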). The note with it: Fluo-4 calcium flux, at 10 µM, serotonin added at its EC20 dose; active compounds read high.
Assay [16] in a line: nonspecific calcium rise without TRPC4 – cell-based, HEK293 mu-opioid receptor line, counter-screen for TRPC4 activator project, confirmation (AID 449723;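 active means hit in primary screen, with calcium signal over 5 SD above buffer well mean in both duplicates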;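 further: counter screen cells carry the mu-opioid receptor alone and lack TRPC4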). To be noted: HEK293 mu-opioid cells, Fluo-4 calcium fluorescence, at 10 µM; active compounds read high.
Assay [17] in a line: nonspecific potentiation of DAMGO calcium response – cell-based, HEK293 mu-opioid receptor line, counter-screen for TRPC4 allosteric potentiator project, confirmation (AID 449724;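 active means calcium signal rise more than 3 SD above the low-dose agonist control mean, in both duplicate plates and the primary screen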;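 further: HEK293 cells carrying mu-opioid receptor only with no TRPC4 channel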). To be noted: HEK293 mu-opioid receptor cells, Fluo-4 calcium flux, at 10 µM, compound added before EC20 DAMGO stimulus; active compounds read high.

As a reminder, the inhibition is the share of the control response that was lost under treatment.

Chain of Short transient receptor potential channel 6 (Mus musculus) (Q61143 whole entry, looked up): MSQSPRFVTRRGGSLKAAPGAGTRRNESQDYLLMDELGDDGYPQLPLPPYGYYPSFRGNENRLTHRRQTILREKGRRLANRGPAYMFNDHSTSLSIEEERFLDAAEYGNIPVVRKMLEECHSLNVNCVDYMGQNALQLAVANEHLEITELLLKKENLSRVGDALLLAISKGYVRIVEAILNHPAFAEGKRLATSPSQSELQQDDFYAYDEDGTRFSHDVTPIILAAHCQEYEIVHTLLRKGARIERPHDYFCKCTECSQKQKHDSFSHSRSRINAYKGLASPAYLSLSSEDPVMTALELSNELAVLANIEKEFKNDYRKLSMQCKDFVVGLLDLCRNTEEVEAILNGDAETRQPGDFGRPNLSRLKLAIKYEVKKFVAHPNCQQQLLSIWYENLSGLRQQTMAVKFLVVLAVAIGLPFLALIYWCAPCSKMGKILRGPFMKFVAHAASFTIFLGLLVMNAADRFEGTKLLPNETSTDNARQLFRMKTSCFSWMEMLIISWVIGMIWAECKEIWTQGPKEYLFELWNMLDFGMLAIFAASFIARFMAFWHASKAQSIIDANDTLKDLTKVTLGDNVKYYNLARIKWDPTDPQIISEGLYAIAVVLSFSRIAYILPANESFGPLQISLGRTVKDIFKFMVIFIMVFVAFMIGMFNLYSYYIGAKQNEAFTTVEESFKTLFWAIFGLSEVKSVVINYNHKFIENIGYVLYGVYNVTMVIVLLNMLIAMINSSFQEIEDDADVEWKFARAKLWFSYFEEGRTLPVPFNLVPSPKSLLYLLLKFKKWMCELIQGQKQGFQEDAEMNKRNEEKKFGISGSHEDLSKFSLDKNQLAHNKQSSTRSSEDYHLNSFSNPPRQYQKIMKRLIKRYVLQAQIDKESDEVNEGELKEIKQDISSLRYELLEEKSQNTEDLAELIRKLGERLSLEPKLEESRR

Consider `CCCn1c(=O)c2sccc2n2c(CCCC(=O)NC3CCN(Cc4ccccc4)CC3)nnc12`, for which the result in assay [1], in assay [2], in [3], in assay [5], in assay [6] and in [7] was inactive. The result in assay [8], in [9], in assay [10], in assay [11], in [12] and in [13] was inactive. Also, the result in assay [14], in assay [16] and in [17] was inactive. For the same molecule, the figures for the potentiation in [4] and in assay [15] were 7% (active) and 7.99% (active), respectively.
On to `CC(C)C(=O)N1CCN(c2ccccc2NC(=O)c2ccco2)CC1`, for which the outcome in [1], in assay [2], in [3], in assay [4], in [6] and in assay [7] was inactive. The result in assay [8], in assay [9], in assay [10], in [11], in [12] and in assay [13] was inactive. The result in assay [14], in [15], in assay [16] and in [17] was inactive. In addition, the inhibition in [5] is 84% (active).
Turning to `COc1ccccc1OCC(=O)Nc1ccc(Cl)cc1`, the result in assay [1], in assay [2], in [3], in assay [4], in assay [7] and in assay [8] was inactive. The outcome in assay [9], in assay [10], in assay [11], in [12], in [13] and in [14] was inactive. Moreover, the outcome in assay [15], in assay [16] and in [17] was inactive. Moreover, the inhibition in assay [5] is 52% (active); in assay [6], 41% (active).
Turning to `COc1ccc(-n2cc(CNCc3cccnc3)c(-c3cccc(F)c3)n2)cc1`, the activation in assay [1] is 84% (active). In addition, the result in assay [2], in [3], in assay [4], in assay [5], in assay [6] and in [7] was inactive. In addition, the outcome in assay [8], in assay [9], in assay [10], in assay [11], in assay [12] and in assay [13] was inactive. The result in assay [14], in assay [15], in [16] and in assay [17] was inactive.
Consider `COC(=O)c1ccc(COc2ccc(/C=N/Nc3nc(C)cc(=O)[nH]3)cc2)cc1`, for which the outcome in [1], in [2], in assay [3], in [4], in [5] and in assay [6] was inactive. For the same molecule, the result in assay [7], in assay [8], in [9], in [10], in [11] and in [12] was inactive. The outcome in assay [13], in assay [14], in assay [15], in assay [16] and in assay [17] was inactive.
Consider `CC1CC(C)CN(CCCNC(=O)c2ccc(N3CCCC3=O)cc2)C1` (stereo unspecified), for which the outcome in assay [1], in assay [2], in assay [3], in [4], in [5] and in [6] was inactive. Further, the outcome in assay [7], in assay [8], in [9], in assay [10], in assay [11] and in assay [12] was inactive. In addition, the result in assay [13], in assay [14], in [16] and in assay [17] was inactive. The potentiation in assay [15] was 27.3% (active).
Regarding `O=C(C1CCN(S(=O)(=O)c2cccnc2)CC1)N1CCN(c2ccc(Cl)cc2)CC1`, the outcome in assay [1], in assay [2], in assay [3], in assay [4], in assay [5] and in assay [6] was inactive. Also, the result in [7], in assay [8], in assay [9], in [10], in assay [12] and in assay [15] was inactive. Also, the outcome in [16] and in assay [17] was inactive. The activation in [11] was 35.5% (active); in assay [13], 29.8% (active). In addition, in assay [14], the inhibition was 42.4% (active).
Turning to `CCOc1ccc(-n2c(C)cc(/C=C3/C(=N)N4C(=NC3=O)SN=C4S(C)(=O)=O)c2C)cc1`, the outcome in assay [1], in assay [2], in [3], in assay [4], in assay [5] and in [6] was inactive. The result in [7], in assay [8], in assay [9], in assay [10], in [11] and in assay [12] was inactive. The outcome in assay [13], in assay [14], in [15], in [16] and in [17] was inactive.
As to `Cc1cc(Nc2ccc3c(c2)OCCO3)c2cc(Cl)ccc2n1`, the result in assay [1], in assay [2], in assay [3], in assay [4], in [5] and in assay [6] was inactive. Moreover, the outcome in assay [7], in [8], in assay [9], in assay [10], in assay [11] and in assay [12] was inactive. For the same molecule, the outcome in [13], in [14], in assay [15], in [16] and in [17] was inactive.
Consider `CCN(CCO)Cc1csc2ccc(Br)cc12`, for which the outcome in assay [1], in assay [2], in [4], in [5], in [6] and in assay [7] was inactive. Moreover, the outcome in assay [8], in [9], in assay [10], in [11], in assay [12] and in [13] was inactive. The outcome in assay [14], in assay [15], in [16] and in assay [17] was inactive. Moreover, in assay [3], the potentiation was 12% (active).
For `CCOP(=O)(c1ccccc1)c1nc(-c2ccccc2Cl)oc1N1CCCCC1` (stereo unspecified), the result in assay [1], in assay [2], in assay [3], in assay [5], in assay [6] and in assay [7] was inactive. In addition, the outcome in assay [8], in [9], in assay [10], in assay [11], in assay [12] and in assay [13] was inactive. Besides, the outcome in assay [14], in assay [16] and in [17] was inactive. For the same molecule, the potentiation in [4] is 23% (active); in [15], 30.9% (active).
Take `Cc1cccc(N2CCN(C(=O)C3(S(=O)(=O)c4ccc(Cl)cc4)CC3)CC2)c1C`: the result in assay [1], in assay [2], in assay [3], in assay [5], in assay [6] and in [7] was inactive. Moreover, the result in [8], in assay [9], in assay [10], in [11], in assay [12] and in assay [13] was inactive. In addition, the result in assay [14], in [16] and in assay [17] was inactive. Besides, the values for the potentiation in [4] and in assay [15] were 13% (active) and 15.1% (active), respectively.
For `Cc1ccc(NS(=O)(=O)c2cc(C(=O)N3CCc4ccccc4C3)ccc2Cl)cc1`, the outcome in [1], in assay [2], in assay [3], in assay [4], in assay [5] and in [6] was inactive. Moreover, the outcome in [7], in [8], in assay [9], in assay [10], in assay [11] and in assay [12] was inactive. Moreover, the result in assay [13], in assay [14], in [16] and in [17] was inactive. Also, in [15], the potentiation was 9.01% (active).
